Experimental data taken from PubChem BioAssay (Tox21).
A number with no mark means an inactive call. Activity calls are given as the source filed them. Calls follow the shape of the dose curve; as a rule, active = well fitted curve in the direction sought with a large enough effect in the repeat runs; inconclusive = weak or mixed curves; inactive = flat fitted curve, though single readings scatter.

assay: qHTS assay to test for compound auto fluorescence at 590 nm (red) in HEK293 cell free culture (AID 720683); conditions: cell-free medium autofluorescence, Ex540/Em590 red; series mostly up to 91.3 µM; fluorescence, % of fluorescent control: at the top concentration
From the text: U.S. Tox21 Program National Center for Advancing Translational Sciences [NCATS] NIH Chemical Genomics Center [NCGC] U.S. Environmental Protection Agency [EPA] National Institutes of Environmental Health Sciences [NIEHS] National Toxicology Program [NTP] U.S. Food and Drug Administration [FDA] Tox21 Assay Overview: Compound auto fluorescence often interferes with screening of the compound library against various biological targets and signaling pathways. Some of these compounds may have fluorophoric properties. Such properties may interfere with the assay outputs resulting in false positives and/or negatives. To decrease such complications and ensure the compound activities are relevant in terms of biological response, the Tox21 10K compound library was screened for auto fluorescence. From the fluorophores used as reporter signals in our screening assays, the auto fluorescence equivalencies of compounds against three fluorophores have been evaluated: Triamterene, Fluorescein and Rose Bengal sodium for blue, green and red fluorescence, respectively. The fluorescence intensities were measured using Excitation/Emission wavelengths at 405/460nm, 485/535nm and 540/590nm for blue, green and red labels, respectively. This assay includes the red fluorescence data.
Tox21 Assay Protocol Summary: 5 uL of culture medium (DMEM containing 10% FBS) per well was dispensed into black wall/clear bottom 1536-well plates using a Multidrop Combi Dispenser (ThermoFisher Scientific, Waltham, MA). After 23 nL compound or DMSO vehicle was transferred into assay plate by a pintool work station (Kalypsys, San Diego, CA), fluorescence intensities in the assay plates were measured by an Envision (PerkinElmer, Shelton, CT) plate reader using three labels for measuring blue, green and red fluorescence at […] 460, 535 and 590nm respectively.
% is scaled to controls: 0 for no effect and ±100 for the full control effect.

**Q.** With CCC(C)c1cc(C(C)(C)C)c(O)c(C(C)(C)C)c1 (stereo not given) as the compound, how does the “fluorescence, % of fluorescent control” value read?
**A.** Its value is -0.071%.

**Q.** Which “fluorescence, % of fluorescent control” value does the source give for CCc1cc(C2=C(C(=O)O)N(c3ccccc3C(F)(F)F)S(=O)(=O)c3ccccc32)cc2c1OCO2 here?
**A.** Its value is -0.0554%.

**Q.** For CN1C[C@H]2c3ccccc3Oc3ccc(Cl)cc3[C@@H]2C1, which “fluorescence, % of fluorescent control” value is on record?
**A.** The value was 0.0606% [at 46 µM].

**Q.** For NC(=O)C(c1ccccc1)(c1ccccc1)[C@@H]1CCN(CCc2ccc3c(c2)CCO3)C1, which “fluorescence, % of fluorescent control” value is on record?
**A.** The value was -0.542% [at 46 µM].

**Q.** Which “fluorescence, % of fluorescent control” value does the source give for C/C=C/C=C/CO here?
**A.** Its value is 0.0983%.

**Q.** For COc1ccc(C)cc1[N+](=O)[O-], which “fluorescence, % of fluorescent control” value is on record?
**A.** The value was 0.193% [at 95.7 µM].

**Q.** Which Potency does the source give for CCOC(=O)C1=C[C@]2(CC)CCCN3CCc4c(n1c1ccccc41)[C@@H]32 here?
**A.** Its Potency is “inactive”.

**Q.** Which “fluorescence, % of fluorescent control” value does the source give for CCCCC(CC)CN1C(=O)C2C3C=CC(C3)C2C1=O (stereo not given) here?
**A.** The value was 0.003%.

**Q.** Which “fluorescence, % of fluorescent control” value does the source give for C=CC(=O)OCCOc1ccccc1 here?
**A.** The value was 0.0741%.

**Q.** With NCCCN1CCOCC1 as the compound, how does the “fluorescence, % of fluorescent control” value read?
**A.** Its value is -0.0617%.

**Q.** With COc1cc2nc(N(C)CCCNC(=O)C3CCCO3)nc(N)c2cc1OC (stereo not given) as the compound, how does the fluorescence, % of fluorescent control read?
**A.** Its fluorescence, % of fluorescent control is -0.206% [at 18.6 µM].

**Q.** Which “fluorescence, % of fluorescent control” value does the source give for C#C[C@]1(O)CC[C@H]2[C@@H]3CCc4cc(OC5CCCC5)ccc4[C@H]3CC[C@@]21C here?
**A.** The value was -0.394% [at 46 µM].

**Q.** Which “fluorescence, % of fluorescent control” value does the source give for O=C(Nc1ccccc1)c1ccccc1O here?
**A.** The value was -0.348%.

**Q.** With CCCCCCCC#N as the compound, how does the “fluorescence, % of fluorescent control” value read?
**A.** Its value is -0.147%.

**Q.** Which “fluorescence, % of fluorescent control” value does the source give for CN1CCC(N(Cc2cccs2)c2ccccc2)CC1 here?
**A.** Its value is -0.447% [at 46 µM].

**Q.** With c1ccc(C(O[C@H]2CCCN(CCc3ccc4c(c3)OCO4)C2)c2ccccc2)cc1 as the compound, how does the “fluorescence, % of fluorescent control” value read?
**A.** Its value is 0.297% [at 46 µM].

**Q.** For O=C1CCCCCCCCCCCC(=O)OCCO1, which “fluorescence, % of fluorescent control” value is on record?
**A.** Its value is -0.0124%.

**Q.** For COc1ccc(C(=O)N2CCN(CC(=O)N3CCOCC3)CC2)cc1, which “fluorescence, % of fluorescent control” value is on record?
**A.** The value was -0.0086% [at 46 µM].

**Q.** Which “fluorescence, % of fluorescent control” value does the source give for CCCOC(C(=O)OC1CCN(C)CC1)(c1ccccc1)c1ccccc1 here?
**A.** Its value is -0.827% [at 46 µM].

**Q.** Which “fluorescence, % of fluorescent control” value does the source give for CCC(Cl)CCC(Cl)C(Cl)CC(Cl)C(Cl)C(Cl)CCl (stereo not given) here?
**A.** Its value is -0.116%.

**Q.** For CC(C)(C)OCC1CO1 (stereo not given), which “fluorescence, % of fluorescent control” value is on record?
**A.** Its value is 0.374% [at 95.7 µM].

**Q.** Which “fluorescence, % of fluorescent control” value does the source give for OC(C#CCN1CCCC1)(c1ccccc1)c1ccccc1 here?
**A.** The value was 0.0817% [at 46 µM].

**Q.** Which fluorescence, % of fluorescent control does the source give for C/C(=C(\CCOP(=O)(O)O)SC(=O)c1ccccc1)N(C=O)Cc1cnc(C)nc1N here?
**A.** The fluorescence, % of fluorescent control was -0.0062% [at 18.6 µM].

**Q.** With CCCCCCCCCCCC(=O)OC[C@@H](O)[C@H]1OC[C@H](OCCO)[C@H]1OCCO as the compound, how does the “fluorescence, % of fluorescent control” value read?
**A.** Its value is -0.128%.

**Q.** For Clc1ccc(Cn2c(CN3CCCC3)nc3ccccc32)cc1, which fluorescence, % of fluorescent control is on record?
**A.** Its fluorescence, % of fluorescent control is 0.147% [at 18.6 µM].

**Q.** Which “fluorescence, % of fluorescent control” value does the source give for CCN(CC)CCNc1ccc(CNC=O)c2sc3ccc(OC)cc3c(=O)c12 here?
**A.** Its value is -0.562%.

**Q.** For CNC(=O)CN(CCN(CCN(CC(=O)[O-])CC(=O)NC)CC(=O)[O-])CC(=O)[O-].O.[Gd+3], which Potency is on record?
**A.** Its Potency is “inactive”.

**Q.** With CC(C)C[C@H]1C(=O)N2CCC[C@H]2[C@]2(O)O[C@](NC(=O)[C@@H]3C=C4c5cccc6[nH]c(Br)c(c56)C[C@H]4N(C)C3)(C(C)C)C(=O)N12 as the compound, how does the Potency read?
**A.** Its Potency is “inactive”.

**Q.** With CN(C)c1ccc(C(c2ccccc2)c2ccc(N(C)C)cc2)cc1 as the compound, how does the “fluorescence, % of fluorescent control” value read?
**A.** The value was -0.128%.

**Q.** Which fluorescence, % of fluorescent control does the source give for CN(C)CCN(Cc1ccc(Cl)cc1)c1ccccn1 here?
**A.** Its fluorescence, % of fluorescent control is -0.237% [at 18.6 µM].

**Q.** With C=CC(=O)OCCOCCOCCOCCOC(=O)C=C as the compound, how does the Potency read?
**A.** Its Potency is “inactive”.

**Q.** For C=CC(=O)OCCOCCOC(=O)C=C, which “fluorescence, % of fluorescent control” value is on record?
**A.** Its value is -0.119%.

**Q.** With ClCCOCCOCCCl as the compound, how does the “fluorescence, % of fluorescent control” value read?
**A.** The value was 0.0243%.

**Q.** Which “fluorescence, % of fluorescent control” value does the source give for COS(=O)(=O)C(F)(F)F here?
**A.** The value was -0.0208% [at 95.7 µM].

**Q.** For CC(C)O.CC(C)O.CCOC(=O)/C=C(\C)O.CCOC(=O)/C=C(\C)O.[Ti], which “fluorescence, % of fluorescent control” value is on record?
**A.** Its value is -0.388%.

**Q.** With CCOC(=O)COC(=O)c1cc(Oc2ccc(C(F)(F)F)cc2Cl)ccc1[N+](=O)[O-] as the compound, how does the “fluorescence, % of fluorescent control” value read?
**A.** The value was 0.0501%.

**Q.** With O=C1C(O)=C(O)C(=O)C(O)=C1O as the compound, how does the “fluorescence, % of fluorescent control” value read?
**A.** The value was 0.0875% [at 46 µM].

**Q.** With CC1=CC[C@H](C(C)C)C=C1 as the compound, how does the “fluorescence, % of fluorescent control” value read?
**A.** Its value is -0.128%.

**Q.** For CCCCO, which Potency is on record?
**A.** The Potency was “inactive”.

**Q.** Which fluorescence, % of fluorescent control does the source give for Brc1c2ccccc2c(Br)c2ccccc12 here?
**A.** The fluorescence, % of fluorescent control was 0.0422% [at 3.72 µM].
